According to PubChem BioAssay AID588690 (Broad Institute, 2011):
Out of some 2,400 compounds screened, fewer than 10 were called active. Another 1% or so got no clear call; they are omitted. Only a sample is shown. Unmarked numbers belong to inactive results.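 How the source made its calls: active means highest replicate activation at or above 34% and every replicate reaching that threshold; inconclusive means meets only one of the two criteria; inactive means meets neither criterion.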

molecular target: Protein FosB (Mus musculus) (UniProt P13346); experiment: enhancers of delta FosB homodimer–AP-1 oligo binding – biochemical, fluorescence polarization, TAMRA-CDK5 oligo, cherry-picked samples, confirmation (AID 588690); conditions: purified delta FosB, at 24.9 µM, active compounds read high, normalised: neutral wells 0, positive control 100;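 further: higher polarization means more probe DNA bound by delta FosB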
Sequence (P13346 whole entry, looked up): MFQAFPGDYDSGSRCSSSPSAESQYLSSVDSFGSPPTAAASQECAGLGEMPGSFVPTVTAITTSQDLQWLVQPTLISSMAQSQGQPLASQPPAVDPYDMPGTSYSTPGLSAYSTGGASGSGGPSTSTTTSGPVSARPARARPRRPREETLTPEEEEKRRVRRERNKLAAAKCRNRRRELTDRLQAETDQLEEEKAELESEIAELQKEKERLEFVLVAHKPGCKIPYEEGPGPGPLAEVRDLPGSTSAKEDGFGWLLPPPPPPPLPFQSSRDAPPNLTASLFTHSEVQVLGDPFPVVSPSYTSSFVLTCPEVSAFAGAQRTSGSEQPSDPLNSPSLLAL

Compound	activation [%]
O=C(Nc1ccc(Br)cc1)c1cc(S(=O)(=O)Nc2ccccn2)ccc1Cl	0.723
COc1cccc(CNC(=O)c2nnn(CC(=O)Nc3cc(Cl)ccc3C)c2N)c1	5.89
Cc1ccc2nc(-c3ccccn3)cc(C(=O)Nc3ccc4c(c3)OCO4)c2c1	5.01
CN(C)CC(O)COc1ccc(C(C)(C)c2ccc(OCC(O)CN(C)C)cc2)cc1 (stereo unspecified)	3.1
O=C(Cn1cc(-c2nnnn2-c2ccc(Cl)cc2)c(=O)c2ccccc21)c1ccccc1	0.385
CCn1c(=O)c2cc(C(=O)Nc3cccc(C(C)=O)c3)sc2c2ccccc21	8.7
CC(=O)Nc1ccc(C(=O)CSc2nnc(Cc3ccccc3)o2)cc1	1.84
O=C(N/N=C/c1cccc(O)c1)c1cc2c(ccc3ccccc32)o1	-5.62
CC(=O)c1ccc(NC(=O)C2CC(=O)Nc3nc4ccccc4n32)cc1 (stereo unspecified)	-4.9
CCCCn1c(N)c(N(CCC(C)C)C(=O)COC(=O)c2ccc(CC)cc2)c(=O)[nH]c1=O	0.0735
Cc1sc2nc(CSCC(=O)Nc3c(Cl)cccc3Cl)[nH]c(=O)c2c1C	-0.487
COc1cccc(NC(=O)Cn2c3ccc(F)cc3c3nc4n(c(=O)c32)CCS4)c1	-5.72
COc1ccc(-c2cc3n(n2)CCc2nc4ccccc4n2-3)cc1	6.36
O=C(COC(=O)c1ccc(S(=O)(=O)N2CCc3ccccc3C2)cc1)NC(=O)NCc1ccco1	-0.464
O=c1c2ccccc2oc2nc(C3CCCCC3)n(Cc3ccco3)c(=O)c12	-1.5
Cc1ccc2nc(NC(=O)C3CCN(S(=O)(=O)c4ccc5c(c4)oc(=O)n5C)CC3)sc2c1	-11.8
COC(=O)c1sc2ncccc2c1OCc1ccc(Cl)cc1Cl	-1.37
O=C(N/N=C/c1ccco1)c1ccc(NC(=O)C2CC2)cc1	-0.767
O=C1c2cccc3cccc(c23)C(=O)N1c1cccc(O)c1	3.04
COc1cc2[nH]c(=O)n(Cc3ccc(C(=O)NC4CCN(Cc5ccccc5)CC4)cc3)c(=O)c2cc1OC	0.608
Cc1ccc(-c2cc(C(=O)N/N=C/C=C/c3ccccc3)n[nH]2)o1	2.21

Compound	activation [%]
COc1ccccc1NC(=O)C1=C(C)Nc2nnnn2C1c1cccc(Br)c1 (stereo unspecified)	5.03
Nc1nonc1-n1nnc(C(=O)N/N=C/c2ccc(Cl)cc2)c1-c1ccc2c(c1)OCO2	1.91
COC(=O)c1ccc(C23CC4(C2)[C@H](CN(Cc2cccnc2)[C@@H]4c2ccccc2)C3c2ccc(Cl)nc2)cc1 (stereo partly specified)	-13.4
COc1ccc(C(=O)Nc2c(N)nc(SCC(=O)Nc3ccc(C(C)=O)cc3)[nH]c2=O)cc1	5.95
COc1ccc(NC(=O)CCC(=O)Nc2nnc(C3CCCCC3)s2)cc1	3.71
COc1ccc(C(=O)n2nc(-c3ccc(Cl)cc3)nc2N)cc1OC	0.58
N#Cc1c(N)nc2c3c(sc(=N)c2c1N)NC(=O)CC3c1ccccc1Cl (stereo unspecified)	3.21
Cc1ccc(NC(=O)COc2ccc(/C=N\NC(=O)c3cccnc3)cc2)cc1C	5.95
CCOc1ccccc1NC(=O)Cn1nnc(C(=O)NCc2cccs2)c1N	2.5
CCOc1ccc2nc(N(CCN(C)C)C(=O)c3ccc4ccccc4c3)sc2c1	-2.94
COc1ccccc1CNC(=O)Cn1c(=O)oc2cc(Cl)ccc21	5.98
O=C(Cc1ccc(-n2c(=O)c3sccc3n(Cc3ccc(F)cc3)c2=O)cc1)NCc1ccco1	7.21
COc1ccc(/C=C/C(=O)Nc2ccc(C34CC5CC(CC(O)(C5)C3)C4)cc2)cc1OC	5.41
COc1ccc(Nc2nc(NCc3ccco3)nc(N/N=C/c3ccccc3Cl)n2)cc1	2.55
Cc1ccc(-c2cc(C(=O)NCc3cn(C)nc3C)c3cc(Br)ccc3n2)cc1	-0.3
Cc1cccc(C(=O)Nc2ccccc2-c2nnn(CC(=O)Nc3ccc4c(c3)OCCO4)n2)c1	-0.9
COC(=O)c1scc(C)c1NC(=O)CSc1ccc(Cl)cc1	4.2
CC[C@@H](C)[C@@H]1CN([C@@H](C)CN2CCC[C@H]2CN2C(N)=NC[C@H]2C(C)C)C(=N)N1CCc1ccc(Cl)c(Cl)c1	-6.51
Cc1ccccc1NC(=O)c1ccc(COc2ccc3c(C)cc(=O)oc3c2)cc1	1.47
Cc1nnc(NC(=O)Nc2ccc(Cl)c(Cl)c2)s1	0.165
NC(=O)NC(=O)CSc1nc2cc([N+](=O)[O-])ccc2n1-c1cccc(C(F)(F)F)c1	3.51

Compound	activation [%]
O=C(Cn1cnc2c(nnn2Cc2ccc(F)cc2)c1=O)NCc1ccc2c(c1)OCO2	3.1
O=C(Nc1ccccc1)c1ccc(NC(=O)c2cccs2)cc1	6.7
COC(=O)c1nc2n(n1)C(c1ccc([N+](=O)[O-])cc1)C(C(=O)Nc1ccc(Cl)cc1)=C(C)N2 (stereo unspecified)	2.9
COc1ccc(/C=C/C(=O)Nc2c(C)nn(C)c2C)cc1COc1ccc(Br)cc1	5.31
CCCOc1ccc(C(=O)C(CCC(CNCC)C(=O)c2ccc(OCCC)cc2)CNCC)cc1 (stereo unspecified)	4.31
COc1ccc(CC(=O)Nc2ccc(C(=O)NC(C)(C)C)cc2)cc1	-6.76
CC(=O)Nc1ccc(S(=O)(=O)NCC(=O)OCc2cc(=O)oc3ccc4ccccc4c23)cc1	-1.24
O=C(CN1C(=O)c2cccc3cccc1c23)Nc1ccccc1	5.42
O=C(COc1coc(CN2CCN(c3ccccc3F)CC2)cc1=O)N1CCc2ccccc21	-0.869
CCOc1ccc(-n2c(SCC(=O)Nc3ccc(OC)cc3)nc3sc4c(c3c2=O)CCN(C)C4)cc1	-0.551
C#CCOCCOCCOCCNc1nc(N2CCN(C(=O)C(Cc3ccc(O)cc3)n3cc(C(N)CC(C)C)nn3)CC2)nc(N2CCN(C(=O)C(Cc3ccc(O)cc3)n3cc(C(N)C(C)CC)nn3)CC2)n1 (stereo unspecified)	2.47
CN(C)CCN(C(=O)CN1C(=O)c2ccccc2C1=O)c1nc2cc3c(cc2s1)OCCO3	0.813
Cc1ccc(NC(=O)COc2ccc(/C=C3/NC(=O)NC3=O)cc2)cc1	2.85
O=C(Nc1cccnc1Cl)c1cc(-c2ccccc2O)on1	-0.741
CCOC(=O)C1=C(O)/C(=C/c2ccc(OCC(=O)Nc3ccc(C)cc3)cc2)N=C1C	3.13
c1ccc(C[C@H]2CNCCN2CCC23CC4CC(CC(C4)C2)C3)cc1	2.28
COc1ccc(CNC(=O)c2nnn(CC(=O)Nc3cc(C)cc(C)c3)c2N)cc1	3.37
Cc1ccc(S(=O)(=O)N2CCC(Oc3ccc(-n4cnnn4)cc3)CC2)cc1	-4.91
Cn1cccc1/C=C1\SC(=O)N(CC(=O)Nc2ccc(F)cc2)C1=O	0.105
COc1ccc(/C=C/C(=O)OCC(=O)N2CCN(S(=O)(=O)c3ccc(C)cc3C)CC2)cc1OC	-0.0445
O=C(Cn1nnc(-c2ccc3c(c2)OCO3)n1)NCc1ccco1	-2.21

Compound	activation [%]
Nc1nc(SCC(=O)Nc2cc(C(F)(F)F)ccc2Cl)[nH]c(=O)c1NC(=O)c1ccco1	-8.35
O=C(N/N=C/c1cccc(Br)c1)c1ccc(N2CCCC2=O)cc1	3.06
Nc1ccc(C(=O)OCC(=O)NC2CCCc3ccccc32)cc1[N+](=O)[O-] (stereo unspecified)	0.712
COc1ccc(Br)cc1C(=O)NC(=S)Nc1cc(-c2nc3ccccc3[nH]2)ccc1C	-0.0125
COc1cccc(OCc2cc(/C=N/NC(=O)c3nc(Cl)c(Cl)c(N)c3Cl)ccc2OC)c1	1.13
Cc1cc(C)c2nc3nc(C)cc(C)c3c(N)c2c1	0.483
O=C(Nc1ccccc1)Nc1nnc(COc2ccccc2F)s1	-9.71
Cc1ccc(OCC(=O)Nc2ccccc2C(=O)NC2CC2)cc1C	1.23
COc1ccc(-c2cc(=O)c3c(O)cc(O[C@@H]4O[C@H](CO[C@@H]5O[C@@H](C)[C@H](O)[C@@H](O)[C@H]5O)[C@@H](O)[C@H](O)[C@H]4O)cc3o2)cc1O	0.468
O=C(Nc1ccc(S(=O)(=O)N2CCc3ccccc3C2)cc1)c1ccccc1	6.54
NC(N)=Nc1nc2ccc(Br)cc2c(=O)[nH]1	-0.0365
Cc1cc(NC(=O)Nc2c[nH]c(=O)[nH]c2=O)ccc1Br	7.25
CCN1CCN(c2cc3nc(C)n(Cc4ccccc4)c(=O)c3cc2NC(=O)c2ccccc2F)CC1	3.66
C=CCn1c(=NC(=O)c2ccc(S(=O)(=O)N3CCCC3)cc2)sc2cc(NC(C)=O)ccc21	2.06
CS(=O)(=O)c1ccc(-c2nnn(CC(=O)Nc3ccc4c(c3)OCCO4)n2)cc1	2.96
CC(=O)Nc1ccc(NC(=O)COc2ccccc2C(=O)Nc2cccc(Cl)c2Cl)cc1	-3.31
Cn1c(=O)oc2cc(S(=O)(=O)N3CCC(C(=O)Nc4ccc(OC(F)(F)F)cc4)CC3)ccc21	3.32
Cc1ccc(C(=O)NNC(=O)c2cc3cc4ccccc4nc3s2)cc1	-0.255
